High-throughput results (PubChem)
The list is not random: actives were taken first. Their share in the collection is about 11%.
HEK cytotox = cytotoxic compounds in HEK 293 cells | 94,000 tested, 6.6% active | HEK 293 viability, ATP luminescence (CellTiter-Glo), 48-72 h | Potency, µM (series often up to 115 µM), most hits filed as inhibitors | AID 1345083; note: nearly all actives have a fitted effect of over 60% in size
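qHTS cytotoxicity; HEK 293, 250 cells/well; compound pinned; 48 or 72 hr, 37 degree Celsius, 5% CO2, 95% humidity; CellTiter-Glo, 10 min RT; luminescence (ATP).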
hNpr1 antagonist = blocks ANP-stimulated signaling of human Npr1 receptor. HEK293 hNpr1 GloSensor cGMP, ANP-stimulated luminescence. Potency, µM (doses to about 46.3 µM), most hits filed as inhibitors. 76,000 tested, 1.6% active. AID 1347048; calls by dose curve; note: nearly all actives have a fitted effect of over 60% in size
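HEK293 cells stably expressing human Npr1 and cGMP GloSensor pGS-40F, loaded 2 h with 2% GloSensor reagent, given compound 30 min at room temperature. Luminescence read before and 20 min after 0.1 nM hNppA.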
NIH3T3 tox = cytotoxic compounds in NIH 3T3 cells; NIH 3T3 viability, CellTiter-Glo ATP luminescence, 48-72 h; Potency, µM (titrated, usually from 96.7 µM), most hits filed as inhibitors; 94,000 tested, 4.3% active; AID 1345082; note: nearly all actives have a fitted effect of over 55% in size
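NIH 3T3 cells at 400 cells/well received 23 nL of compound by pintool and were incubated 48 or 72 h at 37 °C. Viability was read as ATP-coupled CellTiter-Glo luminescence.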
Luciferase inh = inhibitors of firefly (Photinus pyralis) luciferase; 76,000 tested, 2.5% active; AID 1347043; Potency, µM (titrated, usually from 115 µM), most hits filed as inhibitors; purified P. pyralis luciferase, luminescence, biochemical; note: nearly all actives have a fitted effect of over 65% in size
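Purified P. pyralis luciferase (10nM final) in 50mM Tris acetate pH 7.5, 10mM Mg acetate, 0.01% Tween-20, 0.05% BSA with 10uM D-luciferin and 10uM ATP. Compounds titrated qHTS. Luminescence imaged on CCD.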
Large screens that a line does not name were inactive. Unless noted, calls come from the whole dose curve; as a rule, active = well fitted curve in the direction sought with a large enough effect; inconclusive = small, poorly fitted or top-dose-only effect, or another doubt; inactive = no such curve, though single readings can be large; an effect the other way counts as inactive or inconclusive.

CCCS(=O)(=O)N1CC(c2nc(Cc3cccnc3)no2)C1	none (no result: hNpr1 antagonist, Luciferase inh)
O=C(NCc1ccccn1)C1CCCCN1Cc1ccc(-c2ccsc2)cc1 (stereo not given)	HEK cytotox 39.8µM, NIH3T3 tox 39.8µM (no result: hNpr1 antagonist, Luciferase inh)
CC(C)c1ccc(S(=O)(=O)N2CCC3(CCCNC3)C2)cc1 (stereo not given)	HEK cytotox inconclusive, NIH3T3 tox inconclusive
CNc1nccc(N2CCC(CC(=O)N3CCN(c4cccc(OC)c4)CC3)CC2)n1	HEK cytotox 25µM, hNpr1 antagonist inconclusive, NIH3T3 tox inconclusive
CC(C)Cc1cc(CNC(=O)[C@H]2CNC[C@H](C(=O)N3CCCC3)C2)no1	none
O=C(Nc1ccc(F)cc1)N1CCOc2ccc(CN3CCc4ccccc4C3)cc2C1	HEK cytotox inconclusive, NIH3T3 tox inconclusive
COc1ccc2nc([C@H]3CCN(C4CCCCC4)C3)[nH]c2c1	HEK cytotox inconclusive, hNpr1 antagonist inconclusive, NIH3T3 tox inconclusive, Luciferase inh 14µM
O=C(c1ccc2nnc(-c3cc(F)ccc3F)n2c1)N1CCOCC1	none (no result: hNpr1 antagonist, Luciferase inh)
COc1ccccc1CN1Cc2cc(NC(=O)c3ccc(Cl)cc3)ccc2OC(C)C1=O (stereo not given)	HEK cytotox 25µM, NIH3T3 tox inconclusive
CCCc1nnc(C[C@@H]2C[C@@H](C(C)C)[C@H](CN3CCN(C(C)=O)CC3)C=C2C)o1	HEK cytotox 100µM
CCN1c2cc(C(=O)Nc3ccc(OC)c(F)c3)ccc2C(=O)N2CCCCCC21 (stereo not given)	HEK cytotox inconclusive, NIH3T3 tox inconclusive
OC(c1ccccc1)c1nc(Nc2ccc(C(F)(F)F)cc2)n[nH]1 (stereo not given)	HEK cytotox inconclusive, NIH3T3 tox inconclusive
CC1=C[C@@H](CN2CCN(c3ccccn3)CC2)[C@H](C(C)C)C[C@H]1Cc1nnc(-c2ccccc2)o1	HEK cytotox 40µM, NIH3T3 tox inconclusive
CC(C)CN(Cc1cccnc1)C1CN(C(=O)CC2CCCCC2)C1	HEK cytotox inconclusive, NIH3T3 tox 5.6µM
COc1ccc(-c2cc(N3CCCC(NC(=O)c4ccc(Br)o4)C3)n[nH]2)cc1 (stereo not given)	HEK cytotox inconclusive, NIH3T3 tox inconclusive, Luciferase inh 31.6µM
O=C(NCc1ccccn1)C1Cn2cccc2C(=O)N1Cc1ccccc1 (stereo not given)	none
COc1cccc(C(=O)NC2CCN(c3nccc(Nc4ccccc4Cl)n3)CC2)c1	HEK cytotox inconclusive, NIH3T3 tox 35µM (no result: hNpr1 antagonist, Luciferase inh)
CC1=C[C@@H](CN(C)CCc2ccccn2)[C@H](C(C)C)C[C@H]1Cc1nnc(-c2ccncc2)o1	HEK cytotox 79.4µM, NIH3T3 tox inconclusive
COc1ccccc1CN[C@H]1Cc2ccc(cc2)Nc2cc(ccc2OC)C[C@H](C(=O)NCc2ccccc2)N(C)C1=O	HEK cytotox 40µM, NIH3T3 tox inconclusive
N#Cc1ccccc1CN1CCNc2nc(CNCc3ccc4c(c3)OCO4)n(Cc3ccccc3)c2C1=O	HEK cytotox inconclusive, NIH3T3 tox inconclusive
COc1ccc(CN2CC(Oc3ccc(F)cc3F)C2)cc1	HEK cytotox inconclusive (no result: hNpr1 antagonist, Luciferase inh)
O=C(C1CCCN([S+](=O)([O-])c2cccs2)C1)N1CCCC(c2nc3ncccc3[nH]2)C1 (stereo not given)	HEK cytotox 89µM, NIH3T3 tox inconclusive (no result: hNpr1 antagonist, Luciferase inh)
O=C(Nc1ccc(Cl)cc1Cl)c1cc2cccnn2n1	HEK cytotox inconclusive, hNpr1 antagonist 2.24µM, NIH3T3 tox inconclusive, Luciferase inh 0.316µM
O=C(NCC12CCCC=C1N(Cc1ccccc1)C(=O)CC2)C1CCC1 (stereo not given)	none
CN1CCN(C(=O)C[C@@H]2CCNC[C@@H]2Cc2cc(-c3ccccc3)on2)CC1	NIH3T3 tox inconclusive
CCn1ccc(C(=O)NC2CCN(c3cc(-c4ccccc4)[nH]n3)CC2)n1	NIH3T3 tox inconclusive, Luciferase inh inconclusive
CC1(C(=O)NCC2CC2)CCc2cnc(Nc3ccccc3)nc21 (stereo not given)	HEK cytotox 100µM, NIH3T3 tox inconclusive
COc1cccc(C(=O)N(C)C(C)c2cccs2)c1 (stereo not given)	none
COc1ccccc1-c1cc(C(=O)N2CCCC2)nn2cccc12	none (no result: hNpr1 antagonist, Luciferase inh)
Cn1cnc([S+](=O)([O-])N2CCC(c3nnc4n3C(C(=O)O)CC4)CC2)c1 (stereo not given)	none (no result: hNpr1 antagonist, Luciferase inh)
COc1ccc(C(=O)NCC2(COc3ccccc3)C[C@@H](O)[C@@H](O)C2)cc1 (stereo not given in full)	NIH3T3 tox 45µM
COc1ccc(-c2nc(-c3ccccc3)nc3c2CN(C(=O)C2CCCC2)CC3)cc1	HEK cytotox 35µM, NIH3T3 tox inconclusive
COC(=O)[C@@H](CC(C)C)NC(=O)[C@@H]1C[C@@H](n2nnc(C(N)=O)c2C(N)=O)CCN1C(=O)c1cccn1C	none
COCCCNC(=O)N1CC(c2nc(CCOCC3CCOCC3)no2)C1	none
O=C(c1ccccc1)N1CC2(Cc3ccccc3NC2=O)C1	none (no result: hNpr1 antagonist, Luciferase inh)
COc1ccc(OC)c(CN2CCNc3cnc(OCc4cccnc4)cc3C2)c1	HEK cytotox inconclusive, NIH3T3 tox inconclusive
COc1cccc(CN2Cc3cc(NC(=O)c4ccccc4)ccc3OC(C)C2=O)c1OC (stereo not given)	HEK cytotox inconclusive, NIH3T3 tox inconclusive
COCCNC(=O)c1ccc(-c2ccc(N3CCCCCC3)nc2)cc1	HEK cytotox inconclusive, NIH3T3 tox inconclusive, Luciferase inh inconclusive
CCC(CC)c1cc([C@H]2CN3CC[C@H]2C[C@@H]3CNC(=O)c2cc(OC)c(OC)c(OC)c2)nc(-c2ccncc2)n1	HEK cytotox 28µM, hNpr1 antagonist inconclusive, NIH3T3 tox 20µM
CCc1ccc(NC(=O)Cn2c(-c3ccccc3)nc(C)c(CCO)c2=O)cc1	HEK cytotox 40µM, NIH3T3 tox 40µM
O=C(NCCCc1ccccc1)c1n[nH]c2c1CN(C(=O)c1ccccc1F)CC2	HEK cytotox inconclusive, NIH3T3 tox 35.5µM
COc1ccccc1OCC(=O)N1CC[C@@](O)(C2CCOCC2)[C@H](C)C1	none
Cn1nccc1CN1CCCC2(COc3ccccc3C(=O)N2)C1 (stereo not given)	HEK cytotox 28µM, hNpr1 antagonist inconclusive, NIH3T3 tox 8.9µM
Fc1ccc2nc([C@H]3CCN(C4CCC4)C3)[nH]c2c1	HEK cytotox inconclusive, hNpr1 antagonist 40µM, NIH3T3 tox inconclusive, Luciferase inh 5µM
COc1ccc(-c2cc(N3CCC(NC(=O)COc4cccc(C)c4)CC3)n[nH]2)cc1	HEK cytotox inconclusive, hNpr1 antagonist inconclusive, NIH3T3 tox 39.8µM
O=C(NC1CCN(c2cc(-c3ccc(Cl)cc3)[nH]n2)C1)c1ccccc1 (stereo not given)	HEK cytotox inconclusive, NIH3T3 tox inconclusive
Cc1nn2c(c1-c1ccccc1N1CCCC1)N(C(=O)COc1ccccc1)CCC2	HEK cytotox 71µM, NIH3T3 tox inconclusive
CCc1cccc(NC(=O)Cn2c(N3CCOCC3)nc(COC)cc2=O)c1	none
CN1CCC(N(Cc2ccccc2)[C@@H]2C[C@@H]3CO[C@H](c4ccccc4)C[C@@H]3C2)CC1	HEK cytotox inconclusive, NIH3T3 tox 14µM (no result: hNpr1 antagonist, Luciferase inh)
Cn1cc(C(O)c2nc(Nc3ccc(OC(F)(F)F)cc3)n[nH]2)cn1 (stereo not given)	HEK cytotox 112µM, NIH3T3 tox inconclusive
